Measurements: PubChem BioAssay (NCATS)
Where “and” joins values, the source holds several entries; their conditions need not be identical. Equal entries are not always repeated. Records with an inconclusive call do not appear. Calls of active or inactive are those of the source. Unless noted, calls follow the shape of the dose curve; as a rule, active = well fitted curve in the direction sought with a large enough effect; inconclusive = small, poorly fitted or top-dose-only effect, or another doubt; inactive = no such curve, though single readings can be large; an effect the other way counts as inactive or inconclusive.

Tests used:
[1] = test system: Zika virus NS2B-NS3 protease (unlinked complex); experiment: Primary screen GU Rhodamine qHTS for Zika virus inhibitors: Unlinked NS2B-NS3 protease assay (AID 1347159); also: nearly all actives have a fitted effect of over 60% in size; also: potency is read from the fitted curve at half-maximal effect; as to activity change, negative = inhibition: % is scaled to controls: 0 for no effect and ±100 for the full control effect
Method in brief: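 Compounds, tested up to 114 microM, were incubated for 15 minutes with 25 nM unlinked NS2B-NS3 protease at pH 8.0. Cleavage of 1.5 microM Rhodamine110 substrate was then followed by fluorescence for 15 minutes.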

[2] = test system: Zika virus NS2B-NS3 protease (linked construct); experiment: Primary screen NINDS Rhodamine qHTS for Zika virus inhibitors (AID 1347160); also: nearly all actives have a fitted effect of over 55% in size; also: potency is read from the fitted curve at half-maximal effect; as to activity change, negative = inhibition: % is scaled to controls: 0 for no effect and ±100 for the full control effect
Method in brief: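 Percent inhibition, normalized to uninhibited and enzyme-free controls, is fitted to a 4-parameter Hill equation. Fluorescence change comes from a 15-min cleavage of 1.5 microM bis-peptide Rhodamine110 substrate by 25 nM linked NS2B-NS3 at room temperature.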

[3] = molecular target: Calcium and integrin-binding protein 1 (Homo sapiens) (UniProt Q99828); experiment: Primary qHTS for Identification of Calcium Integrin Binding Protein 1 (CIB1) Competitor (AID 1508620);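 also: GST tagged CIB1 binding a fluorescein labelled alphaIIb integrin peptide tracer; top concentration of the series differs between compounds; % is scaled to controls: 0 for no effect and ±100 for the full control effect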
Method in brief: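 Fluorescence polarization competition: GST-tagged CIB1 (1 uM final) preincubated with compound 15 min at room temperature, then FITC-labelled alphaIIb peptide (100 nM final) added. After 15 min at room temperature, polarization read at Ex 480/Em 540.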

[4] = Primary qHTS for inhibitors of nuclear receptor binding SET domain protein 2 (NSD2) in an isogenic RCH-ACV NSD2 p.E1099K mutant (9B) (AID 1645876); also: potency is read from the fitted curve at half-maximal effect; nearly all actives have a fitted effect of over 70% in size
[5] = Primary qHTS for inhibitors of nuclear receptor binding SET domain protein 2 (NSD2) in an RCH-ACV wild type WT cells (2C) (AID 1645877); also: potency is read from the fitted curve at half-maximal effect; nearly all actives have a fitted effect of over 70% in size
[6] = molecular target: Luciferin 4-monooxygenase (Photinus pyralis) (UniProt P08659); experiment: Primary firefly luciferase (FLuc) qHTS assay for identification of artifact compounds. (AID 1845220); also: nearly all actives have a fitted effect of over 60% in size;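 as to activity change, negative = inhibition: plate controls were DMSO vehicle for no effect and no enzyme for full effect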
Method in brief: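 Titrated compounds were incubated 15 min at RT, protected from light, with luciferin and ATP at 10 uM; reaction started with 10 nM FLuc, luminescence imaged at 5 min, and concentration-response fitted by Hill equation.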

[7] = Primary fluorescence-based thiol-reactive (MSTI) qHTS assay for identification of artifact compounds. (AID 1845221);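 also: thiol-reactive compounds lower the probe fluorescence signal; nearly all actives have a fitted effect of over 65% in size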
Method in brief: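 First, 4 uM MSTI in 2% DMSO/PBS pH 7.4 was dispensed; next, compounds were added; then plates sat 1 h at room temperature without light. Finally, emission at 598 nm was recorded.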

[8] = test system: Nanoluciferase (engineered Oplophorus gracilirostris luciferase); experiment: Primary Nanoluciferase (NLuc) qHTS assay for identification of artifact compounds. (AID 1845222);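 also: NLuc secreted into diluted conditioned medium of S16 cells; 0% = DMSO and -100% = no enzyme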
Method in brief: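 qHTS format, against NLuc in S16 cell-conditioned medium. Nano-Glo substrate 1:100 was added after 15 min at room temperature. Luminescence was taken after a further 5 min.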

CASKI = experiment: Primary qHTS to identify gynecologic anti-cancer compounds using libraries of approved drugs and bioactive compounds (AID 1345084); settings: Gynecologic cancer cell panel viability, ATPlite luminescence, 48 h; series mostly up to 57.5 µM; also: nearly all actives have a fitted effect of over 55% in size; also: potency is read from the fitted curve at half-maximal effect; as to activity change, negative = cytotoxicity: % is scaled to controls: 0 for no effect and ±100 for the full control effect
Method in brief: (§1)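 48 h compound exposure at 37 C, 5% CO2; five-point qHTS. ATPlite luminescence readout of cell ATP.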

Es-2 = experiment: as above; settings: Gynecologic cancer cell panel viability, ATPlite luminescence, 48 h; series mostly up to 57.5 µM
Method in brief: as §1

HeLa = experiment: as above; settings: Gynecologic cancer cell panel viability, ATPlite luminescence, 48 h; series mostly up to 57.5 µM
Method in brief: as §1

Hek293T = experiment: as above; settings: Gynecologic cancer cell panel viability, ATPlite luminescence, 48 h, control line for the selectivity index; series mostly up to 57.5 µM
Method in brief: as §1

JEG-3 = experiment: as above; settings: Gynecologic cancer cell panel viability, ATPlite luminescence, 48 h; series mostly up to 57.5 µM
Method in brief: as §1

OV90 = experiment: as above; settings: Gynecologic cancer cell panel viability, ATPlite luminescence, 48 h; series mostly up to 57.5 µM
Method in brief: as §1

Tov112D = experiment: as above; settings: Gynecologic cancer cell panel viability, ATPlite luminescence, 48 h; series mostly up to 57.5 µM
Method in brief: as §1

[9] = molecular target: Glutathione peroxidase 1 (Homo sapiens) (UniProt P07203); experiment: Primary qHTS Assay for Inhibitors of Recombinant Selenoprotein Glutathione Peroxidase 1 (GPX1) (AID 1845191); also: nearly all actives have a fitted effect of over 65% in size; also: potency is read from the fitted curve at half-maximal effect
Method in brief: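 GR-coupled assay: compounds preincubated 30 min at room temperature with GPX1, then reaction started with CHP; final 10 nM GPX1, 1 mM GSH, 0.5 mM CHP, 0.5 mM NADPH, 100 nM GR, 0.01% BSA, pH 7.5 Tris buffer. NADPH fluorescence (340/450 nm) read at 0 and 15 min.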

[10] = molecular target: Phospholipid hydroperoxide glutathione peroxidase GPX4 (Homo sapiens) (UniProt P36969); experiment: Primary qHTS Assay for Inhibitors of Recombinant Selenoprotein Glutathione Peroxidase 4 (GPX4) (AID 1845192); settings: outcome: dose series up to 50 µM unless noted; also: nearly all actives have a fitted effect of over 65% in size; also: potency is read from the fitted curve at half-maximal effect
Method in brief: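 GR-coupled assay: recombinant GPX4 preincubated 30 min with compound at room temperature; final 200 nM GPX4, 1 mM GSH, 0.5 mM cumene hydroperoxide, 0.5 mM NADPH, 100 nM GR, 0.01% BSA, pH 7.5 Tris. NADPH fluorescence (340/450 nm) read at 0 and 15 min.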

C33A = experiment: Primary qHTS to identify gynecologic anti-cancer compounds using libraries of approved drugs and bioactive compounds (AID 1345084); settings: Gynecologic cancer cell panel viability, ATPlite luminescence, 48 h; series mostly up to 57.5 µM; also: nearly all actives have a fitted effect of over 55% in size; also: potency is read from the fitted curve at half-maximal effect
Method in brief: as §1

[11] = qHTS drug screen for cell cycle checkpoint inhibitors in PARPi-resistant BRCA-mutant ovarian cancer cell lines. (AID 1963452; calls by dose curve); settings: PEO1/OlaR viability, CellTiter-Glo luminescence, 96 h, stronger effect = lower value
Method in brief: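 PEO1, PEO4 and PEO1/OlaR ovarian cancer cells, 600 per well, exposed 96 h at 37C to a dilution series. Viability read by CellTiter-Glo luminescence, normalized to DMSO and empty wells; activity summarized as Z-AUC.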

[12] = P-glycoprotein substrates identified in KB-8-5-11 adenocarcinoma cell line, qHTS therapeutic library screen (AID 1346987); also: nearly all actives have a fitted effect of over 65% in size; also: potency is read from the fitted curve at half-maximal effect
Method in brief: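 Steps: plate 500 KB-8-5-11 cells/well in DMEM + 10% FCS (colchicine removed); pin compounds in dose-response; incubate 72 h, 37 degree C, 5% CO2; add CellTiter-Glo, 5 min; read luminescence.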

[13] = measured here: PEO1 parental Z-AUC

Chain of Phospholipid hydroperoxide glutathione peroxidase GPX4 (Homo sapiens) (P36969 whole entry, looked up): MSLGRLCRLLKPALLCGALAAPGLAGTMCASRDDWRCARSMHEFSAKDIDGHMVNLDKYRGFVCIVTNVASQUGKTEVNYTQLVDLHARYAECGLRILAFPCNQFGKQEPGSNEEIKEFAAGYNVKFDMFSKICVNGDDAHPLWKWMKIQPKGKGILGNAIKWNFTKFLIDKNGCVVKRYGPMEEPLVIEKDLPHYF
Chain of Glutathione peroxidase 1 (Homo sapiens) (P07203 whole entry, looked up): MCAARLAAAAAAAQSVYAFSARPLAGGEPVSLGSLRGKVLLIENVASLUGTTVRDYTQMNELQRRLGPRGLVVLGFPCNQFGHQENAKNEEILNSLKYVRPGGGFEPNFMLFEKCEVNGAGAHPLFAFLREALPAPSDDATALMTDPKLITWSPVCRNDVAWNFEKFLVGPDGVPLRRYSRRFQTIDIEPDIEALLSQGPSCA
Chain of Calcium and integrin-binding protein 1 (Homo sapiens) (Q99828 whole entry, looked up): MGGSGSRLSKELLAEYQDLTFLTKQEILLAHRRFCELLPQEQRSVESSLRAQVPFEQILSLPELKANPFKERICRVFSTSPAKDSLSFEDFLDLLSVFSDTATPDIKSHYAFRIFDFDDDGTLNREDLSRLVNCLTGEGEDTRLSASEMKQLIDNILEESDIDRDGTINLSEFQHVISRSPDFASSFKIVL

COC1CC(=O)C23C(=O)NC(CC(C)C)C2C(C)C(C)=CC3/C=C(\C)CCC(O)C1O (stereo not drawn)
inactive: Potency [1] | Potency [2] | outcome [3] | Potency [6] | Potency [7] | Potency [8] | Potency (CASKI) | Potency (Es-2) | Potency (HeLa) | Potency (Hek293T) | Potency (JEG-3) | Potency (OV90) | Potency (Tov112D)
active: Potency [4] 3.99 µM | Potency [5] 2.24 µM

CCN1CCC[C@@H]1CNC(=O)c1ccc2c(c1)NC(=O)/C(=C/c1ccccc1F)S2
inactive: Potency [1] | Potency [2] | outcome [3] | Potency [9] | Potency [10] | Potency [6] | Potency [7] | Potency [8] | Potency (C33A) | Potency (Es-2) | Potency (HeLa) | Potency (Hek293T) | Potency (JEG-3) | Potency (Tov112D)
active: Potency [4] 4.59 µM | Potency [5] 5.15 µM

c1ccc(Cn2c(-c3ccc(OCC(C4CCNCC4)n4c(-c5ccccc5)nc5ccccc54)cc3)nc3ccccc32)cc1 (stereo not drawn)
active: Potency [4] 6.61 µM | Potency [5] 5.9 µM
-0.72: Z-AUC ([11]; measured here: PEO4 Z-AUC)
-0.228: Z-AUC [11, 13]
inactive: Potency [2] | outcome [3] | Potency [9] | Potency [10] | Potency [6] | Potency [8] | Z-AUC [11] 0.308 | Potency (CASKI) | Potency (Es-2) | Potency (HeLa) | Potency (Hek293T) | Potency (JEG-3) | Potency (OV90) | Potency (Tov112D)

C=CC(=O)Nc1cccc(Nc2nc(Nc3ccc(Oc4ccnc(C(=O)NC)c4)cc3)ncc2F)c1
inactive: Potency [1] | Potency [2] | outcome [3] | Potency [9] | Potency [10] | Potency [6] | Potency [7] | Potency [8] | Z-AUC [11] -0.493 | Potency (C33A) | Potency (CASKI) | Potency (JEG-3) | Potency (OV90)
-0.105: Z-AUC [11, 13]
-0.427: Z-AUC ([11]; measured here: PEO4 Z-AUC)
active: Potency [4] 10.3 µM and 5.9 µM | Potency [5] 10.3 µM and 6.61 µM

O=C(C1=CCN2c3c(cccc31)OC[C@H]2CN1CCOCC1)c1cccc2ccccc12
inactive: Potency [1] | Potency [2] | outcome [3] | Potency [10] | Potency [6] | Potency [7] | Potency [8] | Potency (CASKI) | Potency (Hek293T) | Potency (JEG-3)

COc1ccccc1-c1cc(Nc2cccc(CS(N)(=O)=O)c2)ncn1
active: Potency [4] 4.09 µM | Potency [5] 2.9 µM | Potency (HeLa) 22.4 µM | Potency (Hek293T) 20 µM
inactive: Potency [12] | Potency [1] | Potency [2] | outcome [3] | Potency [9] | Potency [10] | Potency [6] | Potency [7] | Potency [8]

CCOc1cc(CNC2CCCC2)cc(Cl)c1OCc1ccc(Cl)cc1
active: Potency [4] 11.5 µM | Potency [5] 14.5 µM
inactive: Potency [1] | Potency [2] | outcome [3] | Potency [9] | Potency [6] | Potency [7] | Potency [8] | Potency (JEG-3)

CCCc1c(C(C)C)nc(C(C)C)c([C@@H](C)O)c1-c1ccc(F)cc1O
inactive: outcome [3] | Potency [9] | Potency [10] | Potency [6] | Potency [7] | Potency [8] | Potency (CASKI) | Potency (Es-2) | Potency (Hek293T) | Potency (OV90)
active: Potency [1] 14.1 µM | Potency [2] 14.1 µM | Potency [5] 14.5 µM

COc1ccc(NC(=O)N2CCc3c2ccc2ccccc32)cc1N1CCN(C)CC1
inactive: Potency [1] | Potency [2] | outcome [3] | Potency [9] | Potency [10] | Potency [6] | Potency [8] | Potency (CASKI) | Potency (Es-2) | Potency (HeLa) | Potency (Hek293T) | Potency (JEG-3) | Potency (OV90) | Potency (Tov112D)
active: Potency [4] 14.5 µM | Potency [5] 14.5 µM

CN(C)CCCCCCNC(=O)c1cccc(-c2cc(O)c3ncccc3c2)c1
inactive: Potency [2] | Potency [9] | Potency [10] | Potency [6] | Potency [8] | Potency (HeLa) | Potency (JEG-3) | Potency (OV90)
active: Potency [12] 8.2 µM | Potency [4] 11.5 µM | Potency [5] 7.28 µM

Cc1c(C(=O)NCCCO)cnn1-c1nc(-c2cccc(C(F)(F)F)c2)cs1
active: Potency [4] 25.8 µM
inactive: Potency [1] | Potency [2] | outcome [3] | Potency [9] | Potency [10] | Potency [6] | Potency [7] | Potency [8] | Potency (C33A) | Potency (Es-2) | Potency (HeLa) | Potency (Hek293T) | Potency (JEG-3) | Potency (OV90) | Potency (Tov112D)

CC1(C)CC[C@]2(C(=O)OC3OC(CO)C(O)C(O)C3O)CC[C@]3(C)C(=CCC4[C@@]5(C)CC[C@H](OC6OC(C(=O)O)C(O)C(O)C6O)C(CO)(CO)C5CC[C@]43C)[C@@H]2C1 (stereo partly drawn)
active: Potency [4] 0.869 µM
inactive: Potency [1] | Potency [2] | outcome [3] | Potency [9] | activity change, negative = inhibition [6] 0.233% [at 11.6 µM] | activity change, negative = thiol reactive [7] 84.5% [at 11.5 µM] | activity, negative = inhibition [8] -2.38% [at 11.6 µM] | activity change, negative = cytotoxicity (HeLa) -15.8% [at 11.6 µM] | activity change, negative = cytotoxicity (Hek293T) -26.5% [at 11.6 µM] | activity change, negative = cytotoxicity (OV90) -19.7% [at 11.6 µM] | activity change, negative = cytotoxicity (Tov112D) -7.53% [at 11.6 µM]

CC1OC2OC3C(OCC(O)C3O)OC(=O)C34CCC(C)(C)CC3C3=CCC5C6(C)CC(O)C(OC7OC(CO)C(O)C(O)C7OC7OCC(OC(=O)CC(C)(O)CC(=O)OC1C(OC1OCC(O)C(O)C1O)C2O)C(O)C7O)C(C)(CO)C6CCC5(C)C3(C)CC4O (stereo not drawn)
active: Potency [4] 2.52 µM | Potency [5] 3.17 µM | Potency (OV90) 10 µM
inactive: Potency [2] | outcome [3] | Potency [9] | Potency [6] | Potency [7] | Potency [8] | Potency (JEG-3)

COc1ccc(-c2cc(C(O)C3CCCCN3)c3ccccc3n2)cc1 (stereo not drawn)
inactive: Potency [1] | Potency [2] | outcome [3] | Potency [6] | Potency [7] | Potency [8]
active: Potency [12] 20.6 µM | Potency [4] 7.42 µM | Potency [9] 20.2 µM | Potency [10] 22.7 µM | Potency (OV90) 31.6 µM

CCOC(=O)c1cnn(-c2ccc(NC(=O)C(Cl)=C(Cl)Cl)cc2)c1C(F)(F)F
active: Potency [4] 11.5 µM
inactive: Potency [2] | outcome [3] | Potency [9] | Potency [10] | Potency [6] | Potency [7] | Potency [8] | Potency (Es-2) | Potency (HeLa) | Potency (Hek293T)

CC(C)COc1ccc(CNC(=O)N(Cc2ccc(F)cc2)C2CCN(C)CC2)cc1
inactive: Potency [1] | Potency [2] | outcome [3] | Potency [9] | Potency [10] | Potency [6] | Potency [7] | Potency [8] | Potency (C33A) | Potency (HeLa) | Potency (Hek293T) | Potency (Tov112D)
active: Potency [12] 16.4 µM | Potency [4] 20.5 µM
